Source: PubChem
Calb FLC: C. albicans growth modulation with fluconazole; 0.57% of 300,000 active; C. albicans CaCi-2 (fluconazole-resistant clinical isolate) + fluconazole, Alamar Blue growth, 48 h; growth inhibition, % (test concentration not listed); AID 1979;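 active = growth inhibition above about 58% in most replicates, limit read from the data, passing the limit was not always enough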;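 note: all wells also contain fluconazole at 8 µg/ml as a sub-toxic cotreatment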
SKKanGAS inh: blocks kanamycin growth of S. pyogenes SKKanGAS strain. BacTiter-Glo, 6 h. inhibition, % at 7.5 µM. 1.3% of 300,000 active;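 active = mean replicate score, as percent of positive control median, at least 50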;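 note: strain carries kanamycin resistance gene driven by streptokinase promoter and grows in 40 µg/ml kanamycin; loss of luminescence reflects streptokinase promoter inhibition or plain growth inhibition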
TIM10 inh: growth inhibitors of TIM10 yeast strain; AID 463195; 1.4% of 330,000 active; S. cerevisiae TIM10 strain growth, BacTiter-Glo luminescence, 24 h; inhibition, % at 10 µM;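 active = inhibition of 40% or more at the single tested concentration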;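 note: wild-type TIM10 isogenic control strain grown at permissive 25 °C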
tim23-1 inh: tim23-1 yeast growth inhibition; inhibition, % at 20 µM; AID 463212; S. cerevisiae tim23-1 growth, BacTiter-Glo luminescence, 24 h; 1.3% of 330,000 active;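 active = growth inhibition of the mutant yeast at or above 50%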;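 note: temperature-sensitive mutant grown at 25 °C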
PfHsp90 set2: inhibits growth of yeast expressing Plasmodium falciparum Hsp90; AID 504621; inhibition, % at 9.4 µM; S. cerevisiae expressing PfHsp90, BacTiter-Glo ATP, 48 h; yeast lacking PDR1 and PDR3 efflux regulators; 0.32% of 310,000 active;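 active = every replicate shows inhibition above about 80%, whatever the replicate mean, limit read from the data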
tim10-1 inh: inhibits growth of tim10-1 mutant yeast | inhibition, % at 20 µM | S. cerevisiae tim10-1 ts strain growth, BacTiter-Glo, 24 h | 2.2% of 330,000 active;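 active = inhibition of at least 40%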;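 note: mutant grown at 25 °C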
tim23-1 confirm: confirmation of tim23-1 mutant yeast growth inhibitors. shares compounds with tim23-1 inh. inhibition, % at 20 µM. S. cerevisiae tim23-1 growth, BacTiter-Glo luminescence, 24 h. 83% of 4,400 active. AID 463218;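 active = inhibition above about 39% in either of two replicate wells at 20 µM, limit read from the data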;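 note: temperature-sensitive tim23-1 mutant grown at 25 °C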
Of the large screens only hits and unclear results are named; the others gave an inactive call (follow-up assays come after a bar, where shown). Hits are enriched below; roughly 4.7% of the tested compounds scored in any of these assays.

COC(=O)c1cccc(-c2ccc(C(c3c(C)[nH][nH]c3=O)c3c(C)[nH][nH]c3=O)o2)c1	tim23-1 inh 51 | tim23-1 confirm 49
Cc1cccc(OCCN2C(=O)C(=O)c3cc(C)ccc32)c1	tim23-1 inh 51 | tim23-1 confirm 49
CC(C)CCNc1nc(N)c([N+](=O)[O-])c(N2CCCCCC2)n1	tim23-1 inh 50 | tim23-1 confirm inactive
O=C(N/N=C/c1coc2ccc(Cl)cc2c1=O)c1cc(O)cc(O)c1	tim23-1 inh 72 | tim23-1 confirm 70
COc1cc(OC)cc(C(=O)Nc2nc(CC(=O)NC(C)c3ccccc3)cs2)c1 (stereo not drawn)	none
CN(C)S(=O)(=O)n1cnc2ccccc21	none
N/C(=N\OC(=O)Oc1ccccc1)c1ccc([N+](=O)[O-])cc1	none
COc1ccccc1N(CC(=O)Nc1cc(S(=O)(=O)N(C)C)ccc1C)S(=O)(=O)c1cccs1	none (no result: Calb FLC, SKKanGAS inh)
Nc1nc(Nc2ccccc2)sc1C(=O)c1ccccc1	tim23-1 inh 54 | tim23-1 confirm 43
CCOC(=O)C1CCN(S(=O)(=O)c2ccc(CC)cc2)CC1	none
COc1ccc(-c2noc(CNC(=O)c3ccc4c(c3)OCO4)n2)cc1	tim23-1 inh 53 | tim23-1 confirm inactive
COc1ccc(-c2sc3ccccc3c2-c2ccc(O)cc2)cc1	PfHsp90 set2 inconclusive (no result: Calb FLC, SKKanGAS inh)
COc1cc(C(=O)Oc2cccc(C=O)c2)cc(OC)c1OC	none
N#Cc1nc(Nc2cc(F)cc(F)c2)c2ncn(CC(F)F)c2n1	tim23-1 inh 52 (no result: Calb FLC, SKKanGAS inh) | tim23-1 confirm inactive
C=CC[C@@H](CC(=O)N[C@H](CO)Cc1ccccc1)C(=O)NC[C@H](OC(=O)[C@@H](CC=C)Cc1ccc(F)cc1)c1ccccc1	none (no result: Calb FLC, SKKanGAS inh)
Cc1ccc(N2NC(=O)/C(=C/c3ccc(-c4ccc(Cl)c(C(=O)O)c4)o3)C2=O)cc1C	none
O=C(Nc1ncc([N+](=O)[O-])s1)c1ccc2c(c1)OCO2	tim23-1 inh 57 | tim23-1 confirm 59
CCCCNC(=S)N/N=C/C1=CCC2CC1C2(C)C (stereo not drawn)	tim23-1 inh 53 | tim23-1 confirm inactive
COc1ccc(Oc2cn[nH]c2-c2ccc(O)cc2O)cc1	none
CC(C)(C)OC(=O)C(C)(C)Sc1nnc(N)s1	none
CCc1nnc(NC(=O)CN2CCN(c3nc(-c4ccccc4)cs3)CC2)s1	Calb FLC 90, tim23-1 inh 50 | tim23-1 confirm 41
COc1ccc(C2CC(=O)Oc3c(C(C)C)ccc(C)c32)cc1 (stereo not drawn)	tim23-1 inh 54 (no result: Calb FLC, SKKanGAS inh) | tim23-1 confirm 42
O=C1OC(c2ccccc2)=N/C1=C\C=C\c1ccco1	tim23-1 inh 82 | tim23-1 confirm 81
Nc1c(-c2ccccc2)cnn1-c1ccccc1	none
Cc1ccc(S(=O)(=O)NCc2csc(-c3cccs3)n2)cc1	tim23-1 inh 59 | tim23-1 confirm 43
CC1CCN(c2nnc(N3CCC(C)CC3)c3ccccc23)CC1	tim23-1 inh 70 | tim23-1 confirm 57
CC1(C)CC(=O)C(N=Nc2cccc([N+](=O)[O-])c2)=C(O)C1	tim23-1 inh 88 | tim23-1 confirm 93
CN(C)Cc1c(C(C)(C)O)[nH]c2ccc(C(F)(F)F)cc12	none (no result: Calb FLC, SKKanGAS inh)
Cc1ccc(/C(O)=C2\C(=O)C(=O)N(C)C2c2ccc(F)cc2)cc1 (stereo not drawn)	none
COc1ccc(C2CC(=O)Oc3cc(OC)ccc32)cc1 (stereo not drawn)	tim23-1 inh 50 (no result: Calb FLC, SKKanGAS inh) | tim23-1 confirm inactive
Cc1nn(C)cc1S(=O)(=O)Nc1cccc(Cl)c1	none
CCCOc1cccc(C(=O)N/N=C/c2coc3ccccc3c2=O)c1	Calb FLC 108, tim23-1 inh 55 (no result: SKKanGAS inh) | tim23-1 confirm 47
CCOC(=O)c1c(C)[nH]c(C)c1S(=O)(=O)N(C)CC(=O)Nc1ccccc1F	none
COc1ccc(N2CCN(CC(=O)c3ccccc3)CC2)cc1	none
CCOc1ccccc1C(=O)Oc1ccc2ccc(=O)oc2c1	tim23-1 inh 68 | tim23-1 confirm 47
CCN1C(=O)C(O)(CC(=O)/C=C/C=C/c2ccccc2)c2ccccc21 (stereo not drawn)	none (no result: PfHsp90 set2)
